According to PubChem BioAssay (NCI):
Several values for one entry are separate records, joined by “and”; a condition that tells them apart may be missing. Equal values may be shown once. This is part of a sample that, as a whole, favours compounds with a hit. Of some 83,000 tested, about 20% had one in any assay.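 Percent growth is the endpoint: 0 to 100 indicates growth inhibition (40 means 60% inhibition), 0 means no net growth, and negative values indicate cell death.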 A number with no mark means an inactive call. Activity calls are given as the source filed them. How the source made its calls: active means growth percent below 10; inactive means the rest.

system: MDA-MB-468 breast; test: NCI-60 one-dose screen, 48 h (100 = growth as untreated, 0 = no growth, -100 = all killed); conditions: 10 µM unless noted

Row | SMILES | growth
1 | O[C@@H]1CO[C@H]2[C@@H]1OC[C@@H]2O | 96.3%
2 | O=C(O)C(=O)O | 94.8%
3 | COC(=O)[C@]1(C)CCC[C@]2(C)[C@H]3C[C@H]4C(C(C)C)=C[C@]3(CC[C@H]21)[C@@H]1C(=O)N(CCC#N)C(=O)[C@@H]14 | 86.9%
4 | CN1C(=O)CNC(=O)[C@H](NC(=O)c2nc3ccccc3cc2O)CSSC[C@H]1C(=O)NCCc1nc2ccccc2cc1O | 16%
5 | COc1ccc(-c2ccc(-c3ccc(C(=N)N)s3)s2)cc1 | -75.9% (active)
6 | COc1cc(OC)c(C(=O)/C=C/c2cccc(C#N)c2)c(OC)c1 | -13.8% (active)
7 | CCN1C(=O)N(CC)C2C1NN=c1s/c(=C3\C(=O)N(C)c4ccccc43)c(=O)n12 (stereo not given) | 13.4%
8 | N=C(N)c1ccc(-c2ccc(-c3cccs3)s2)s1 | -90.3% (active)
9 | COc1ccccc1-c1nc2ccc3[nH]ncc3c2c2c1CCCC2 | 47.4%
10 | O=C(/C=C/c1ccc(F)cc1)c1ccc(Nc2nc(NCCO)nc(Nc3ccc(Cl)cc3)n2)cc1 | 57.8%
11 | CCOC(=O)c1cnn(CC(O)c2ccc(F)cc2)c1NC(=O)Nc1ccccc1F (stereo not given) | 85.8%
12 | COc1ccc(/C=C/c2nc(-c3n[nH]c(=O)n3-c3ccccc3)c3ccccc3n2)cc1 | 100%
13 | O=C(CCCCCCSc1nc(-c2ccc(Cl)cc2)cc(-c2ccc(Cl)cc2)n1)NO | 32.6%
14 | C[C@H]1[C@H](C)CC[C@]2(CO)CC[C@]3(C)C(=CC[C@@H]4[C@@]5(C)Cc6c([nH]c7ccccc67)C(C)(C)[C@@H]5CC[C@]43C)[C@H]12 | 77.8%
15 | COc1ccc(N)c(S)c1 | 97.3%
16 | COc1cc2c3c(n(CCCCNCCCn4c5c(c6cc(OC)c(OC)cc6c4=O)C(=O)c4cc6c(cc4-5)OCO6)c(=O)c2cc1OC)-c1cc2c(cc1C3=O)OCO2 | 97.7%
17 | CCC(C)c1c(N)n(S(=O)(=O)c2ccc(C)cc2)oc1=O (stereo not given) | 109%
18 | COc1ccc(-c2cc(-c3ccc(OC)cc3)c3sc(=O)[nH]c3n2)cc1 | 96.4%
19 | COc1ccc(-c2conc2-c2ccccc2)cc1 | -4.68% (active)
20 | COc1cc(-c2nc(SCc3ccc(C)cc3)[nH]c(=O)c2C#N)ccc1OCc1ccccc1 | 87.3%

Row | SMILES | growth
21 | COc1ccc2c(c1)OC1=C(C(=O)OC1)C2c1cc(OC)c2c(c1)OCCO2 (stereo not given) | 1.92% (active)
22 | O=C(Nc1ccc(Cl)c(Cl)c1)Nc1c(Oc2ccc(Cl)c(Cl)c2)ccc(Cl)c1S(=O)(=O)O | -5.92% (active)
23 | COC(=O)/C(=C\c1ccc(OC)cc1)C(=O)N1c2ccccc2Sc2ccccc21 | 76.1%
24 | CCN(CC)CCOc1ccc(/C=N/Nc2nc3c([nH]2)c(=O)n(C)c(=O)n3C)cc1 | 102% and 121%
25 | Cc1ccc(C(=O)Nc2ccc(CN3CCN(C)CC3)c(C(F)(F)F)c2)cc1C#Cc1cnc(N)c2ccc(F)cc12 | -79.2% (active)
26 | Brc1c[n+](Cc2ccc3ccccc3c2)cn1Cc1ccc2ccccc2c1 | -29.1% (active)
27 | CCCCCSB(SCCCCC)c1ccccc1 | 102%
28 | Cc1cc(Nc2ncnc3ccc(NC4=NC(C)(C)CO4)cc23)ccc1Oc1ccn2ncnc2c1 | -60.6% (active)
29 | O=C(Cc1cccc(OC(F)(F)F)c1)Nc1ccc(CCCCc2nnc(NC(=O)Cc3ccccn3)s2)nn1 | 52.3%
30 | C#CCOc1ccc(C2=NN(CCCC)C3N=C(Cl)c4ncn(CCCC)c4N23)cc1OCC#C (stereo not given) | 80.4%
31 | Clc1ccc(/C=C/c2nc(N3CCOCC3)c3nc(Cl)c(Cl)cc3n2)cc1 | 102%
32 | COc1ccc(-c2nn(-c3cccc(Cl)c3)cc2-c2c(C#N)c(=O)n3[nH]c(-c4ccccc4)nc3c2C#N)cc1 | 97.6%
33 | C#C[C@]1(O)CC[C@H]2[C@@H]3CC=C4c5sc(Nc6cccc(C)n6)nc5CC[C@]4(C)[C@H]3CC[C@@]21C | 35.7%
34 | COc1ccc(-c2cc(C(=O)Nc3ccc(C)cc3)nc3[nH]c(=O)sc23)cc1 | 66.6%
35 | COc1cccc(-c2nn(C)c3sc(C(=O)NCCN4CCN(c5ccccc5F)CC4)cc23)c1 | 45.9%
36 | CC(=O)Oc1ccc(C)cc1C | 112%
37 | O=C1/C=C/[C@@H](O)[C@@H]2C[C@@H](O)C[C@H]2/C=C/CCC[C@H](CCc2cccc3ccccc23)O1 | -32.4% (active)
38 | CN(Cc1ccccc1)c1nc(Cl)c(C2CC(c3ccc(F)cc3)=NN2C=O)s1 (stereo not given) | 77.5%
39 | CC(C)(C)c1nn(-c2ccccc2)c2c1CC1(CN2Cc2ccc(Cl)cc2)C(=O)c2ccccc2C1=O | 88.1%
40 | COc1cc(C2C3=C(COC3=O)Nc3cc4c(cc32)CCC4)cc2c1OCO2 (stereo not given) | -8.49% (active)
